Here are results for twelve compounds from ChEMBL document CHEMBL3433997, “St. Jude Leishmania screening dataset” (2016).

Holding throughout (type): functional
In assay [1] the target is Solute carrier family 2, facilitated glucose transporter member 1 (Homo sapiens) (UniProt P11166). Briefly: ST_JUDE_LEISH: Cytotoxicity at 2uM final concentration against transgenic Leishmania Mexicana promastigotes LmGLUT1 that are glucose transport deficient and complemented with the human glucose transporter GLUT1. Activity is measured by DNA content using SYBR green in vitro.
Solute carrier family 2, facilitated glucose transporter member 1 (Homo sapiens), sequence (P11166 whole entry): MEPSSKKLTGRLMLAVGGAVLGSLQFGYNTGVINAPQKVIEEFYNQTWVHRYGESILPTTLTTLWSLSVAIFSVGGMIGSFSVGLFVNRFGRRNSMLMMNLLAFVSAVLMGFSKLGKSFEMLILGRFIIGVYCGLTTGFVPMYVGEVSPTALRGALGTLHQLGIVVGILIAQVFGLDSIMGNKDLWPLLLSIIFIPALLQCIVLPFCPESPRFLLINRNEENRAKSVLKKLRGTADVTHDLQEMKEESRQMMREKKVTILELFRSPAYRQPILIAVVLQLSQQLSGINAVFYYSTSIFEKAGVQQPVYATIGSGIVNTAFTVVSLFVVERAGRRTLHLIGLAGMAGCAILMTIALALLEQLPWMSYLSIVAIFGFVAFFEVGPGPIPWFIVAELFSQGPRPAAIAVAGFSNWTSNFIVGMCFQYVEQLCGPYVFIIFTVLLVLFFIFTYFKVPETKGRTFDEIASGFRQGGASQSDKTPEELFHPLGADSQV

Assay [2] concerns the target Hexose transporter 1 (Plasmodium falciparum) (UniProt O97467). Briefly: ST_JUDE_LEISH: Cytotoxicity at 2uM final concentration against transgenic Leishmania Mexicana promastigotes LmPfHT that are glucose transport deficient and complemented with the Plasmodium falciparum hexose transporter. Activity is measured by DNA content using SYBR green in vitro.
Assay [3] concerns the target Glucose transporter (Leishmania mexicana) (UniProt O61059). Briefly: ST_JUDE_LEISH: Cytotoxicity at 2uM final concentration against transgenic Leishmania Mexicana promastigotes LmGT2 that are glucose transport deficient and complemented with the L. Mexicana glucose transporter 2. Activity is measured by DNA content using SYBR green in vitro.

The term inhibition denotes the drop in the measured response relative to a control, in per cent.

Where “and” joins values, the source holds several entries; their conditions need not be identical. Identical values can stand only once.

In the case of `CCCCOC(C(=O)OCC1CCCN1C)(c1ccccc1)c1ccccc1` (stereo unspecified), the inhibition is -0.11% in assay [1], 1.91% in assay [2] and 2.05% in assay [3].

As for `CC(Cc1ccc(NC(=O)[C@H](C)NCCc2cccc(Cl)c2)cc1)NCCc1cccc(Cl)c1` (stereo partly specified), the inhibition came to 2.86% in assay [1], 0.1% in assay [2] and 0.22% in assay [3].

`COCCNCc1ccc(-c2ccc(CN(C(=O)NC3CCCCC3)C3CCN(Cc4ccccc4)CC3)cc2)cc1`: the inhibition in assay [1] is 2.65%; in assay [2] it was 2%; in assay [3] it was -1.48%.

Turning to `CC(Cc1ccc(OCCCCOc2ccccc2)cc1)NCCCN1CCOCC1` (stereo unspecified), the inhibition is -1.24% in assay [1], 2.33% in assay [2] and -0.25% in assay [3].

On to `COc1cccc(CN2CCC(CCOC(c3ccccc3)c3ccc(Cl)cc3)CC2)c1O` (stereo unspecified), for which the inhibition in assay [1] worked out at 26.2%; in assay [2], 26.5%; in assay [3], 12.5%.

As for `COc1ccc(CCNCc2ccc3c(C)cc(N)nc3c2)cc1`, the inhibition in assay [1] was 0.82%; in assay [2] it was 2.73%; in assay [3] it was 2.71%.

On to `CS(=O)(=O)Nc1ccc2c(C3CCN(CC4CCN(C(=O)/C=C/c5ccc(Cl)c(Cl)c5)CC4)CC3)c[nH]c2c1`, for which the inhibition in assay [1] is -0.41%; in assay [2], 0.85%; in assay [3], -2.09%.

Turning to `Cc1[nH]c2c(C)cc(NS(C)(=O)=O)cc2c1C1CCN(CC2CCN(C(=O)/C=C/c3ccc(Cl)c(Cl)c3)CC2)CC1`, the inhibition in assay [1] amounted to 1.48%; in assay [2], 3.63%; in assay [3], 4.65%.

As for `Cc1cccc(C(=O)Nc2ccnc(N(C)C3CCN(CC(C)C)CC3)c2)c1`, the values for the inhibition in assay [1], in assay [2] and in assay [3] were -0.27%, 0.85% and 0%, respectively.

For `CCCCCCC(C)(C)c1cc(O)c2c3c(c(=O)oc2c1)CCN(Cc1ccccc1)C3`, the inhibition in assay [1] is 3.18%; in assay [2], 4.84%; in assay [3], 8.58%.

Turning to `Cc1[nH]c2cc(F)ccc2c1C1=CCN(CCCCC2(C)C(=O)Nc3ccccc32)CC1` (stereo unspecified), the inhibition was determined as 2.11% in assay [1], 1.23% in assay [2] and 0.15% in assay [3].

In the case of `O=C(NC1CCC(CN2CCC(c3c[nH]c4ccccc34)CC2)CC1)c1cc2ccccc2s1` (stereo unspecified), the inhibition was -1.97% and 2.46% in assay [1]; 0.46% and 1.62% in assay [2]; -5.56% and 1.62% in assay [3].
